The list is not random: actives were taken first. Their share in the collection is about 15%.
Pf growth 96h: P. falciparum growth inhibition at 96 hours; P. falciparum luciferase reporter growth, 96 h; Potency, µM (series often up to 28.7 µM), inactives show at the top dose activity change, negative = inhibition, usual class: inhibitors; hit rate 6.9% among 320,000; also: potency is read from the fitted curve at half-maximal effect; % is scaled to controls: 0 for no effect and ±100 for the full control effect
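Two parasite generations (96 h, 37 C, 5% CO2) of compound exposure in infected erythrocytes (0.05% parasitemia, 2% hematocrit). Luciferase-reporter P. falciparum; decreased luminescence indicates inhibited growth, aimed at apicoplast-acting delayed death.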
HCV inhibitor: inhibitors of hepatitis C virus infection; Huh7.5.1 HCVcc-Cre infection, luciferase reporter, 44 h; Potency, µM (titrated, usually from 41.8 µM), for the others: at the top dose activity change, negative = inhibition, most hits filed as inhibitors; hit rate 3.4% among 340,000; also: potency is read from the fitted curve at half-maximal effect; % is scaled to controls: 0 for no effect and ±100 for the full control effect
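HCVcc-Cre virus at an moi near 0.5 was added right after compound to cells cultured 4 h from seeding (1,000 cells/well). Luciferase activity was determined 44 h later, 15 min after substrate addition at RT.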
Pf growth 48h: P. falciparum growth inhibition at 48 hours (one generation) | Potency, µM (titrated, usually from 28.7 µM), without a hit: top-dose activity change, negative = inhibition, most hits filed as inhibitors | hit rate 5.9% among 310,000 | P. falciparum luciferase growth in erythrocytes, 48 h; also: potency is read from the fitted curve at half-maximal effect; % is scaled to controls: 0 for no effect and ±100 for the full control effect
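Firefly luciferase activity from engineered P. falciparum reports growth; inhibitors lower the luminescent signal. Cultures contained 2% hematocrit erythrocytes at 0.1% final parasitemia.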
HCMV inh: human cytomegalovirus inhibition. HFF cells, HCMV-luciferase reporter, 72 h; active compounds read low. activity change, negative = inhibition, % at 57.5 µM. hit rate 4.5% among 410,000. AID 1259415; in the data active = activity change below about -60%; inconclusive = no clear call, values can overlap the other calls; inactive = above about -39%; also: % is scaled to controls: 0 for no effect and ±100 for the full control effect
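Screen run at 2 compound doses on HFFs infected with reporter HCMV, MOI 1 PFU/cell. Luciferase activity from cell lysates at 72 h post infection gave inhibition relative to buffer-only and Salinomycin wells.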
SARS PLpro yeast: SARS-CoV PLP inhibition in yeast | Potency, µM (highest dose often 32.9 µM), for inactives: at the highest dose activity, positive = growth rescue, hits mostly activators | hit rate 0.19% among 330,000 | AID 485353 | S. cerevisiae expressing SARS-CoV PLpro, growth rescue; calls by dose curve; also: potency is read from the fitted curve at half-maximal effect; 0% is about no effect; nearly all actives have a fitted effect of over 55% in size
Sm TGR inh: blocks Schistosoma mansoni thioredoxin glutathione reductase | Q962Y6 | purified TGR, DTNB reduction, TNB absorbance 405 nm | Potency, µM (titrated, usually from 114 µM), for inactives: top-dose activity change, negative = inhibition, usual class: inhibitors | hit rate 3% among 360,000; also: potency is read from the fitted curve at half-maximal effect; % is scaled to controls: 0 for no effect and ±100 for the full control effect; nearly all actives have a fitted effect of over 60% in size
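Kinetic colorimetric format: TGR-catalysed, NADPH-driven DTNB reduction monitored via TNB absorbance. Enzyme dispensed at 20 nM; compound exposure 15 min at room temperature before reaction start.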
An asterisk follows results filed as active; u = inconclusive; x = no result shown; ! = a repeat was not active; [ ] = dose if it differs, or a comment. Unless noted, calls follow the shape of the dose curve; as a rule, active = well fitted curve in the direction sought with a large enough effect; inconclusive = small, poorly fitted or top-dose-only effect, or another doubt; inactive = no such curve, though single readings can be large; an effect the other way counts as inactive or inconclusive.

SMILES | Pf growth 96h | HCV inhibitor | Pf growth 48h | HCMV inh | SARS PLpro yeast | Sm TGR inh
CC1(C(=O)O)CCN1C(=O)c1cccc(C(F)(F)F)c1 (configuration not stated) | x | x | x | 3.3 | x | x
Cc1ccc(N=C2NC(=O)CS2)cc1C | 10.1% | 13.5% | -16.9% | 58.4 | 4.1% | 6.1%
CCCCn1nc(C(=O)Nc2nc3c(s2)CCCC3)c2ccccc2c1=O | 6.57µM* | u | u | u | 20.5% | -10.9%
COc1cc(/C(O)=C(\C#N)c2nc3ccccc3[nH]2)cc(OC)c1OC | 14.7µM* | -4.3% | u | 59.8 | 0.4% | 1.4%
Cc1ccc(NS(=O)(=O)c2ccc(-c3cnc(C4CC4)o3)cc2)cc1 | 11.7µM* | u | 6.9% | -29.2 | -17.2% | 0.7%
O=C(NCc1cccnc1)c1cc(C2CCCCN2C(=O)c2ccc3ccccc3c2)on1 (configuration not stated) | x | x | x | -16.3 | x | x
CC(C)N(C)CCOC(=O)C1COc2ccccc2O1 (configuration not stated) | 31.1% | 21.9% | 32.1% | 12.7 | 1.3% | -1.1%
Cc1ccc(OCCn2c(=S)[nH]c3c(N)ncnc32)cc1 | 252.2% | 9.4% | -19.8% | -35.6 | 3.1% | -29.1%
COc1ccc(C)cc1N(C)C(=O)Cc1c(C(=O)O)n(C)c2ccccc12 | 0.4% | 36.1% | -2.4% | 47.0 | -0.3% | 57.3%
CC(=O)C1=C(C)NC(SCc2cccc3ccccc23)=C(C#N)C1c1ccco1 (configuration not stated) | 2.94µM* | u | 10.4µM* | u | -12.2% | -16.5%
CN(C)CCCN(C(=O)c1ccc2c(c1)OCCO2)c1nc2ccc(Cl)cc2s1 | 11.7µM* | x | 10.4µM* | -10.2 | -1.0% | -10.4%
CN(C)c1ccc(-c2csc(C(O)c3cccc(Cl)c3)n2)cc1 (configuration not stated) | x | x | x | -15.8 | x | x
Cc1cccc(CCNC(=O)C2CCN(S(=O)(=O)c3c(C)nn(C)c3C)CC2)c1 | 47.5% | 3.3% | x | 42.1 | 2.8% | 8.4%
O=S(=O)(c1ccc(F)cc1)N(Cc1nc(-c2ccc(Cl)cc2)no1)C1CCCCC1 | x | x | x | -32.9 | x | 5.6%
Cc1cccc(NC(=O)CSc2nc3ccccc3c3nc(CCc4c(C)n[nH]c4C)nn23)c1 | 18.9% | 25.1µM* | 7.38µM* | -81.7*! | 2.5% | -0.6%
CN(C)c1ccc(CN(C(=O)C2COc3ccccc3O2)C2CCS(=O)(=O)C2)cc1 (configuration not stated) | 5.22µM* | x | u | -20.7 | 4.1% | 20µM*
CC1CC(C)CN(C(=O)CCCn2c(=O)c3cccn3c3cccnc32)C1 (configuration not stated) | 11.7µM* | -15.8% | u | u | -1.9% | -12.8%
COc1ccc(OCC(=O)NNC(=O)c2cccc(O)c2)cc1 | u | 8.7% | -17.5% | -27.4 | 3.6% | -1.9%
CCOc1cc(C)ccc1OCc1nnc(SCC(=O)c2cccc([N+](=O)[O-])c2)n1C | 11.7µM* | u | u | 10.4 | u | -10.1%
Cc1ccc2c(c1)N(C(=O)CCC(=O)NCCCN1CCN(C)CC1)CC(C)O2 (configuration not stated) | -16.4% | 16.0% | 6.6% | -4.5 | 0.1% | -9.4%
Cc1ccc(NC(=O)C2CCCN(S(=O)(=O)c3ccc4c(c3)CCCC(=O)N4)C2)cc1N(C)C (configuration not stated) | x | x | x | -32.5 | x | 7.3%
CCCC(=O)c1cc2ccccc2oc1=O | 0.0% | 2.9% | 23.7% | -23.5 | 8.7% | 2.4%
C/C(Cn1cnc([N+](=O)[O-])n1)=N\NC(=O)c1ccccc1 | -0.8% | 5.4% | 40.3% | 4.5 | 17.5% | 3.4%
COc1cccc(/C=N/NC(=O)c2cc3c(OC)cccc3[nH]2)c1OC | 4.0% | u | 16.0% | -32.9 | -7.9% | 3.9%
CCc1cccc(CC)c1-n1c(SCC(=O)N2CCc3ccccc3C2)nnc1-c1cccnc1 | 6.57µM* | u | 11.7µM* | u | -3.5% | 4.7%
SMILES | Pf growth 96h | HCV inhibitor | Pf growth 48h | HCMV inh | SARS PLpro yeast | Sm TGR inh
Cc1ccc(NC(=O)C2CCCN(c3ncccn3)C2)c(C)c1 (configuration not stated) | 13.1µM* | 5.5% | 72.8% | -12.8 | -0.4% | 7.8%
CN(C)S(=O)(=O)c1cc(NC(=O)CSc2nn(-c3ccc(Cl)cc3)c(=S)s2)ccc1Cl | u | 6.31µM* | u | -84.5* | u | -2.3%
N#CCC(=O)Nc1ccc(C(=O)OCC(=O)NC2CCCCCC2)cc1 | u | 22.1% | u | -25.8 | -3.5% | -6.4%
Cc1nc(NC(=O)COC(=O)/C=C/c2ccco2)c(Cl)cc1Cl | 29.0% | 0.7% | 5.2% | -15.3 | 0.4% | 8.91µM*
CCOC(=O)Nc1ccc(S(=O)(=O)Nc2cc(C)on2)cc1 | 53.7% | 3.8% | -10.8% | -13.8 | 1.3% | -13.0%
CCOC(=O)C(=CNc1ccc2c(c1)c1ccccc1n2CC)C(=O)OCC | 52.3% | 10µM* | 44.2% | 6.1 | -0.8% | 11.2%
CN(C(=O)c1c[nH]c(=O)cc1C(F)(F)F)c1ccc(Cl)c(Cl)c1 | -107.9% | -12.7% | 11.7µM* | 1.5 | -0.5% | 7.5%
COC(=O)[C@]12CCCCC=C1N(Cc1cccc3ccccc13)C(=O)[C@H](CC(=O)NCC1CCCCC1)C2 | x | x | x | 66.4 | x | x
Nc1ncc(Br)cc1S(=O)(=O)Nc1cc(C(F)(F)F)cc(C(F)(F)F)c1 | 11.9% | u | 16.6% | -100.7* | -14.3% | -17.3%
N#Cc1ccccc1S(=O)(=O)N1CCN(CC(O)COc2ccccc2F)CC1 (configuration not stated) | u | 4.4% | 7.5% | -21.7 | 2.2% | -12.9%
Cc1ccc2[nH]c(=O)c(CN(CCc3ccccc3)C(c3nnnn3Cc3ccco3)C(C)C)cc2c1 (configuration not stated) | u | -26.8% | 3.29µM* | -25.8 | -1.4% | -33.1%
COc1ccc(N2C(=O)N3[C@H](c4ccc(Cl)cc4)[C@@H]4C(=O)N(C5CCCCC5)C(=O)[C@@H]4[C@]3(C)C2=O)cc1 | 2.33µM* | 3.7% | u | 4.1 | 7.0% | -12.9%
O=S(=O)(Nc1ccc2c(c1)OCO2)c1ccccc1 | x | 3.1% | -2.8% | 40.1 | 9.5% | 3.5%
CCCS(=O)(=O)c1snnc1C | 17.8% | 22.7% | x | -72.1* | -1.0% | -13.4%
COc1ccccc1-c1sc2ccccc2c1C#Cc1ccc(N(C)C)cc1 | x | 4.6% | x | -10.4 | 6.4% | x
CCN(CCCNC(=O)c1cc2c(-c3cccc(OC)c3)nn(C)c2s1)Cc1ccccc1 | 9.2% | 11.2µM* | 2.33µM* | -1.7 | -1.7% | 5.0%
CCN(CC)CCNC(=O)CCCCn1c(=S)[nH]c2c([nH]c3ccc(OC)cc32)c1=O | u | 14.7% | 9.28µM* | 26.6 | -3.5% | 11.2%
COc1cc(-c2cc(C(=O)Nc3cccc(S(=O)(=O)N(C)C)c3)c3ccccc3n2)cc(OC)c1OC | u | u | u | 2.4 | 3.0% | 2.6%
CC(SCc1ccccc1)C(=O)Nc1ccccc1F (configuration not stated) | 0.928µM* | 10.1% | 32.5% | 11.6 | 3.5% | 0.0%
CCNC(COC(=O)c1ccc([N+](=O)[O-])cc1)C1CCCCC1 (configuration not stated) | x | 36.8% | x | -26.1 | x | x
COc1ccc(Br)cc1C1Nc2cccc3cccc(c23)N1 | u | 7.9% | 0.0% | 9.1 | -8.0% | u
Cc1ccc2c(c1)-c1c(cnn1CC(=O)Nc1ccccc1N1CCN(C)CC1)CO2 | -33.2% | -28.4% | 10.4µM* | u | 1.0% | 5.2%
O=C(Cn1nc(CNc2ccc(Cl)cc2)[n+]2c1CCCCC2)c1ccc(Br)cc1 | u | 41.3% | 0.928µM* | 14.6 | -28.1% | -9.6%
